Each structure is given as a SMILES string. For some assays here: Potency and affinity values are given separately.

Common to all, as to parameters: scale not given: direction of the effect not stated beside the values
In test [1] the target is Protein translocase subunit SecA (Escherichia coli (strain K12)) (UniProt P10408). The test is described as follows: Assay to Identify E. coli SecA ATPase Inhibitors. Type of test: functional. The note with it: 30 µM.
Test [2] concerns the target T1, Ubiquitin-activating enzyme e1, putative (Leishmania donovani (strain BPK282A1)) (UniProt E9BSI1).
T1 sequence (whole entry): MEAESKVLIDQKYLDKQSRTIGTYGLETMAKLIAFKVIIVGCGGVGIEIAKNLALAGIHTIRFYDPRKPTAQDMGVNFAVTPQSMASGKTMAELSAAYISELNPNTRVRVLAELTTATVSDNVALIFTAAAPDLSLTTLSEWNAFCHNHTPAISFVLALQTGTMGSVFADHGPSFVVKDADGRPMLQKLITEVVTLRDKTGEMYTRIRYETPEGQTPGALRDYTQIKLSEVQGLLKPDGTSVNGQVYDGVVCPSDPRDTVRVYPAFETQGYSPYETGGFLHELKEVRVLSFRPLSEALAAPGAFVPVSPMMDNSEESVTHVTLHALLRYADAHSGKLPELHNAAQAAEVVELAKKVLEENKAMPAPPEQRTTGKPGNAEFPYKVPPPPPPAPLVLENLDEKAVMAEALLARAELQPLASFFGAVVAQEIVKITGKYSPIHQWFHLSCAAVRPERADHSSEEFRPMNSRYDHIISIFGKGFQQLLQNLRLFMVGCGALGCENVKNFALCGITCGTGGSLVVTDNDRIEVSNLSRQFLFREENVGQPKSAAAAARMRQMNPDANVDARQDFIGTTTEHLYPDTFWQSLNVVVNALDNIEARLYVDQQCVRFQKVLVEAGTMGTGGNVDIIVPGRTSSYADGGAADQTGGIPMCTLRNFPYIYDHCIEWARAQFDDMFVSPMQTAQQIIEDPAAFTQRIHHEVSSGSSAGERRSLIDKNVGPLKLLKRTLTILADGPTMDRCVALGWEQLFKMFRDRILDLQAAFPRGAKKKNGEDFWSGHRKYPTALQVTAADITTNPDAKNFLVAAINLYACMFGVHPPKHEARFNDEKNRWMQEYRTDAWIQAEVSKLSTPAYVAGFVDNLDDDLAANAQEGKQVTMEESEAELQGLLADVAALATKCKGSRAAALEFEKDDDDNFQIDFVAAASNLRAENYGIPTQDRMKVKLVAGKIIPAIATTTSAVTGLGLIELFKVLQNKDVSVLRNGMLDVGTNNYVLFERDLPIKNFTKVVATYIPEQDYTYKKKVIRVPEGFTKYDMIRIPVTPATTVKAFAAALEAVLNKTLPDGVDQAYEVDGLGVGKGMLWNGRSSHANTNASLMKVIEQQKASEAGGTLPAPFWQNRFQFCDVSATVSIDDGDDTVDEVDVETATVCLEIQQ
The test is described as follows: Leishmania donovani Ubiquitin Activating Enzyme (LdE1). Type of test: functional. Conditions: 30 µM.

Test [3] concerns the target AMP-activated protein kinase, AMPK (Homo sapiens) (UniProt P54646+O43741+P54619+Q9UGJ0+Q9Y478+Q13131+Q9UGI9). The experiment in a line: AMP-dependent Kinase enzyme assay. An in vitro enzyme assay that detects ADP turnover that is directly proportional to AMPK activity. This uses naive AMPK that is activated during the assay with MK-8722. Type of test: functional. Conditions: 30 µM.

The target in test [4] is Sialic acid-binding Ig-like lectin 9 (Homo sapiens) (UniProt Q9Y336). The experiment in a line: Hs-Siglec9 ALPHAscreen SOP 20170721. The note with it: 10 µM.
In a further test the test system is Trypanosoma cruzi. The experiment in a line: Trypanosoma cruzi phosphomannomutase and mannose-1-phosphate guanylyltransferase assay. Type of test: functional. Conditions: 10 µM.
The target in test [5] is T2, Arginase-2, mitochondrial (Homo sapiens) (UniProt P78540).
T2 sequence (whole entry): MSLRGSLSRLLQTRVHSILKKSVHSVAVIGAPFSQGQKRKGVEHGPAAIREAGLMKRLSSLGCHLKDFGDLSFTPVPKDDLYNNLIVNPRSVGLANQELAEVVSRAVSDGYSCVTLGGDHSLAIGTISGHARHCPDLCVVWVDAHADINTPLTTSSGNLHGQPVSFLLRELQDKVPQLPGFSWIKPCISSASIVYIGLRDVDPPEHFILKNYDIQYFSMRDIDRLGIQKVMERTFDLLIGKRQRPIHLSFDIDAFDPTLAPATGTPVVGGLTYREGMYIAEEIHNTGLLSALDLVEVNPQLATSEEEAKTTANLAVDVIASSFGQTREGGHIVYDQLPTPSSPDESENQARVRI
The experiment in a line: in vitro enzyme assay to detect the production of urea directly proportional to the activity of Arginase II. Also: in the data most compounds retested in dose-response had high values. Type of test: functional. The note with it: 33.3 µM.

For test [6], the target named is T3, Proteasome subunit beta (Trypanosoma cruzi) (UniProt O96673).
T3 sequence (whole entry): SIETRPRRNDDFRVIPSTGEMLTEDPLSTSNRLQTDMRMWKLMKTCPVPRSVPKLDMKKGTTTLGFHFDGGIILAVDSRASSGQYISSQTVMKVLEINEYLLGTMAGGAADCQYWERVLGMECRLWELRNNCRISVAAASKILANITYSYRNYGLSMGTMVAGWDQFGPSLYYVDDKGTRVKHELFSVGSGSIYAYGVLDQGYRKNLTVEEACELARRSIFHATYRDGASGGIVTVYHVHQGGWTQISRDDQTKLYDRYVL
The experiment in a line: Trypanosoma cruzi proteasome chymotrypsin-like activity (TcProtChymo) assay. Also: in the data most compounds retested in dose-response had high values. Type of test: functional. Conditions: 9.37 µM.

For a further test, the species on record is Homo sapiens. The test is described as follows: To identify inhibition of the IFN signalling (Jak-Stat) pathway via expression of an eGFP reporter gene under the control of an IFN-stimulated response element (ISRE) containing MxA promoter. Type of test: functional. The note with it: 30 µM.
In test [7] the target is T4, Tyrosyl-tRNA synthetase, putative (Trypanosoma cruzi (strain CL Brener)) (UniProt Q4DSP6).
T4 sequence (whole entry): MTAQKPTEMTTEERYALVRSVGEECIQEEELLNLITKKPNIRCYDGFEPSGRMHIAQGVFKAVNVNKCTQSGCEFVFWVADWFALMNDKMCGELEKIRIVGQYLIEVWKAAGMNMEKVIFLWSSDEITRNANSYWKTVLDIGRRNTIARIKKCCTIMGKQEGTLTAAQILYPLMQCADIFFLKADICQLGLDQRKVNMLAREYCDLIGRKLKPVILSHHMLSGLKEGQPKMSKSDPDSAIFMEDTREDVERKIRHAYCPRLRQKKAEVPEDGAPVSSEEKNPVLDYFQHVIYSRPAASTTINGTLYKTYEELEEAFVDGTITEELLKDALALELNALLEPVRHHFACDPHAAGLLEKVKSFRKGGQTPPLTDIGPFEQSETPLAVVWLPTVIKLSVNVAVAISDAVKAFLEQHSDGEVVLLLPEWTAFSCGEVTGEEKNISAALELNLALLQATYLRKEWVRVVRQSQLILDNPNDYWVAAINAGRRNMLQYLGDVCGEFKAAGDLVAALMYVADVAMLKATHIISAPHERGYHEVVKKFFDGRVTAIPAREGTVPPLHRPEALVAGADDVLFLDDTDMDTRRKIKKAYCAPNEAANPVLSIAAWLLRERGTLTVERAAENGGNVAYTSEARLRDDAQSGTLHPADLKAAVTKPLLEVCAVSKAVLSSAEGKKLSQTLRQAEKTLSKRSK
The test is described as follows: Trypanosoma cruzi tyrosyl tRNA synthetase (TcYRS) _High Tyrosine SOP. Also: in the data most compounds retested in dose-response had high values. Type of test: functional. The note with it: 30 µM.

Test [8] concerns the target T4, Tyrosyl-tRNA synthetase, putative (Trypanosoma cruzi (strain CL Brener)). The experiment in a line: Trypanosoma cruzi tyrosyl tRNA synthetase (TcYRS) SOP. Type of test: functional. The note with it: 30 µM.
The target in test [9] is Chromo domain-containing protein 1 (Saccharomyces cerevisiae (strain ATCC 204508 / S288c) (Baker's yeast)) (UniProt P32657). The test is described as follows: ScCHD-1 Enzyme Inhibition Assay. Also: in the data most compounds retested in dose-response had high values. Type of test: functional. The note with it: 30 µM.
Chromo domain-containing protein 1 (Saccharomyces cerevisiae (strain ATCC 204508 / S288c) (Baker's yeast)), sequence (P32657 whole entry, the tested form may be a part): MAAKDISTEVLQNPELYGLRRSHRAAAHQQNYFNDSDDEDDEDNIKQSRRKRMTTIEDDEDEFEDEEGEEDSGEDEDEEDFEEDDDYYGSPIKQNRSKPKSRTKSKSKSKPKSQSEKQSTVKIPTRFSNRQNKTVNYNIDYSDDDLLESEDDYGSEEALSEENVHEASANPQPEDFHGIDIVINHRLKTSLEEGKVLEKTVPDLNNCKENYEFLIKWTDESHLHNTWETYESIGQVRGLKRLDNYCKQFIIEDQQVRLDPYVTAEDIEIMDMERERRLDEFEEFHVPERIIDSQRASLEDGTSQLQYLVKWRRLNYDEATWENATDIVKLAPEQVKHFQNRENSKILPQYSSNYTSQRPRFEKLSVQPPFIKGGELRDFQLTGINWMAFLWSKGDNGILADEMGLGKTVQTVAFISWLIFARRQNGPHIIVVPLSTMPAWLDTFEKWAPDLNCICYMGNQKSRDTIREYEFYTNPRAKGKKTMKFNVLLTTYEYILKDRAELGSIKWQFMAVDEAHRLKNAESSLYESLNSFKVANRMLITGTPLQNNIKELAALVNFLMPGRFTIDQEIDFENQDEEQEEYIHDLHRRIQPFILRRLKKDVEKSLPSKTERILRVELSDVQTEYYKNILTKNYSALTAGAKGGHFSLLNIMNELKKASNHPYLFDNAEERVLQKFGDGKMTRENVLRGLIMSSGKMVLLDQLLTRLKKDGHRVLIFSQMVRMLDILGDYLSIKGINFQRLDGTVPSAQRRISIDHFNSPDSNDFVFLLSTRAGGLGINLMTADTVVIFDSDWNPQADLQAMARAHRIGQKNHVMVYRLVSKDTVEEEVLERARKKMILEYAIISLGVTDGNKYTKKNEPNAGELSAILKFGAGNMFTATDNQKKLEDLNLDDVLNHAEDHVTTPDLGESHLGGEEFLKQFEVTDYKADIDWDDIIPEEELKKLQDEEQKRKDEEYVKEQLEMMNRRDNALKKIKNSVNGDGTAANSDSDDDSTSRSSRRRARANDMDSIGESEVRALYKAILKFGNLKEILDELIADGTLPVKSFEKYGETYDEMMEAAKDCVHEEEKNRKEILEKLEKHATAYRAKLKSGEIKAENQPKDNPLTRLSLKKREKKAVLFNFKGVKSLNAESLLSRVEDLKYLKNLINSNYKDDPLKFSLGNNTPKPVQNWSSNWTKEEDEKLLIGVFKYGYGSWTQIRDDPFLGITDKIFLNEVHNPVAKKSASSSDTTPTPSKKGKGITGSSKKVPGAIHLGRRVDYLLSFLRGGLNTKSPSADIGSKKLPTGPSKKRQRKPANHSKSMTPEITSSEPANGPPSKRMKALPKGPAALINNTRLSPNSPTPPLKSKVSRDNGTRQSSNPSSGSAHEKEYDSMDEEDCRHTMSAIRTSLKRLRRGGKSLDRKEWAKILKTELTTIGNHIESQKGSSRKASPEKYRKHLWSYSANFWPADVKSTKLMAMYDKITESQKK

Protein translocase subunit SecA (Escherichia coli (strain K12)), sequence (P10408 whole entry): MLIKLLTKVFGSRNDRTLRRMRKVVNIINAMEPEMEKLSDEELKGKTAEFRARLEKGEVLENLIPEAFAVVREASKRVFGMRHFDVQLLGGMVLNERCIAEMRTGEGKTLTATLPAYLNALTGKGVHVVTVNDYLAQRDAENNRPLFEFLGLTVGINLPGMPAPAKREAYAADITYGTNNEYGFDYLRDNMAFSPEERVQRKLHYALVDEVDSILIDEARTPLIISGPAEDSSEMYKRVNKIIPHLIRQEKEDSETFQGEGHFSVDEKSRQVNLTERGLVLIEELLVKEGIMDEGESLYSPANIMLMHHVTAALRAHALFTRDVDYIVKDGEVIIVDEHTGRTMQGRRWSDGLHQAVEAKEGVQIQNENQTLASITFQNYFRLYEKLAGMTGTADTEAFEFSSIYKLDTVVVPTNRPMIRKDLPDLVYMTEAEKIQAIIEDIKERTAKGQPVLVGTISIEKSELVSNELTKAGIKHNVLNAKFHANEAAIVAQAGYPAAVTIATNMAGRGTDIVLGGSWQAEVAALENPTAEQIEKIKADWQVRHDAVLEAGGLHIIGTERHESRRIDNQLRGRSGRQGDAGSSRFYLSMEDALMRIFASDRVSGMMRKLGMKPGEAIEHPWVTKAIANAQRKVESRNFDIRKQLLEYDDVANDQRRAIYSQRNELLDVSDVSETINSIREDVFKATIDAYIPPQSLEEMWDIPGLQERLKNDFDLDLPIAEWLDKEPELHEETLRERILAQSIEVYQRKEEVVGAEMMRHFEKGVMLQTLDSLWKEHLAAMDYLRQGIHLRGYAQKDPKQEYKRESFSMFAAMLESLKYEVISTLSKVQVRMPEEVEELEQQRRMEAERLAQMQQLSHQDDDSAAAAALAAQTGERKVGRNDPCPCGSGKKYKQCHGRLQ
Sialic acid-binding Ig-like lectin 9 (Homo sapiens), sequence (Q9Y336 whole entry): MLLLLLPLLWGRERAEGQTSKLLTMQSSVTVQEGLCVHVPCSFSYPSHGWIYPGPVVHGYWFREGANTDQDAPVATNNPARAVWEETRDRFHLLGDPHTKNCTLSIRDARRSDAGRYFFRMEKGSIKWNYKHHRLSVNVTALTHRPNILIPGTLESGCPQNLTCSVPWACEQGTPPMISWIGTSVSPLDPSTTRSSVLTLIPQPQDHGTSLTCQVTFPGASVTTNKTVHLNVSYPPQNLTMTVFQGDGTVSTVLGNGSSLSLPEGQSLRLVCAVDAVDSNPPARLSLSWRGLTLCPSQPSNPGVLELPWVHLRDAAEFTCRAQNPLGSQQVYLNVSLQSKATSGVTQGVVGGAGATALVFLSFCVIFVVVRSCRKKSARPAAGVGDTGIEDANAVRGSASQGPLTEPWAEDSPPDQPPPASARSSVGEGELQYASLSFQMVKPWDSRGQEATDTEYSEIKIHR

With `O=C(COc1coc(CN2CCCCCC2)cc1=O)c1ccccc1`, the Percent Effect in test [1] was -5.87%; in [2], -7.89%; in test [3], -1.88%; in [4], -6.78%; in the test on Trypanosoma cruzi it was -3.6%; in [5] it was -1.18%. In addition, the Percent Effect in [6] is 9.49%; in the test listed under Homo sapiens, -1.04%; in [7] it was 3.19%; in [8], 0%; in test [9] it was 72.3%.
With `Cc1cc(C(=O)NCc2ccnc(N(C)C)c2)c(C)o1`, the Percent Effect in [1] is -4.79%; in test [2] it was 23.4%; in [3], -3.99%; in test [4] it was -6.37%; with Trypanosoma cruzi it was -5.24%; in [5], -1.42%. In addition, the Percent Effect in test [6] was 8.62%; in the test listed under Homo sapiens, -12%; in test [7], 4.85%; in test [8], 12.2%; in test [9], -10.6%.
For the compound `Cc1csc(N2CCCN(Cc3noc(C)n3)CC2)n1`, the Percent Effect in test [1] is -2.54%; in [2], 3.8%; in test [3] it was -4.18%; in [4] it was 0.549%; in the test with Trypanosoma cruzi, 2.36%; in [5] it was -7.1%. The Percent Effect is 15.9% in [6]; 11.2% in the test listed under Homo sapiens; 5.21% in test [7]; 7.59% in test [8]; -16% in [9].
Consider `Cc1cncc(C(=O)N2CCCCC2c2nc(C)cs2)c1` (stereo not given), for which the Percent Effect in test [1] was -4.34%; in test [2], -36.4%; in test [3], -2.13%; in [4] it was 4.39%; in the test on Trypanosoma cruzi, 8.99%; in [5], 3.92%. The Percent Effect is 9.29% in [6]; 16.2% in the test filed under Homo sapiens; 9.71% in test [7]; 21.9% in test [8]; -10.7% in test [9].
Consider `CCc1cnc2c(c1Nc1ccc(OC)cc1)c(=O)n(C)c(=O)n2C`, for which the Percent Effect was -1.52% in test [1]; 18.2% in test [2]; 0.437% in test [3]; -14.7% in [4]; 2.66% in the test with Trypanosoma cruzi; -41.9% in test [5]. The Percent Effect is 8.88% in test [6]; 11.4% in the test listed under Homo sapiens; 4.23% in [7]; 8.97% in [8]; -11.2% in test [9].
Take `CNc1nc(C(=O)N2CCCC(c3nccn3CC3CCC3)C2)cs1` (stereo not given): the Percent Effect in [1] is -5.42%; in test [2], 8.22%; in test [3], -0.395%; in test [4], -0.171%; in the test on Trypanosoma cruzi, 1.96%; in test [5] it was 0.455%. Also, the Percent Effect is 7.81% in [6]; 0.132% in the test filed under Homo sapiens; 6.45% in [7]; -22.5% in test [8]; -6.79% in [9].
Take `O=C([C@H]1CCCO1)N1CCc2ncnc(NC3CC3)c2CC1`: the Percent Effect in [1] is 1.86%; in test [2] it was 0%; in test [3], -0.252%; in test [4], -2.06%; in the test on Trypanosoma cruzi, -5.47%; in test [5], 5%. Further, the Percent Effect is 12.4% in [6]; 3.34% in the test filed under Homo sapiens; 9.9% in test [7]; 13.4% in test [8]; -4.91% in test [9].
For the compound `CN(C)C(CNS(=O)(=O)c1ccc(F)cc1F)c1cccn1C` (stereo not given), the Percent Effect was -6.84% in test [1]; 8.22% in test [2]; 2.21% in test [3]; -1% in test [4]; -4.9% in the test with Trypanosoma cruzi; 2.73% in test [5]. In addition, the Percent Effect in [6] is 10.8%; in the test filed under Homo sapiens, 13.6%; in test [7] it was 4.3%; in test [8], 12.5%; in [9], -4.19%.
Take `Cc1ccc(C)c(NC(=O)c2n[nH]c(-n3cnnc3)n2)c1`: the Percent Effect in test [1] is -1.59%; in [2] it was 6.67%; in [3] it was 0.649%; in test [4] it was 8.26%; in the test with Trypanosoma cruzi, 2.75%; in test [5], -2.64%. Further, the Percent Effect in test [6] is 9.24%; in the test filed under Homo sapiens it was 18.5%; in test [7] it was 6.35%; in [8], 10.3%; in [9], -4%.
`O=C(c1ccccc1-n1cccn1)N1CCCN(c2cccnn2)CC1`: the Percent Effect in [1] was -2.4%; in test [2], -15.6%; in test [3], 5.31%; in [4], 10.5%; in the test with Trypanosoma cruzi, -0.294%; in test [5], 1.05%. For the same compound, the Percent Effect in test [6] is 9.46%; in the test filed under Homo sapiens, -6.03%; in [7], 0.952%; in [8] it was 9.41%; in test [9], -13.5%.

For the origin of these results see ChEMBL document CHEMBL3988442, “University of Dundee, Small-Polar-MMV Screening Library” (2021).
